Sampled rows, rich in hits. Any-hit rate of the full collection: about 28%.
CYP2C19 activ – increases human CYP2C19 enzyme activity; P33261; recombinant CYP2C19, luciferin-H EGE luminescence; hits give high values; 0 = fully inhibited enzyme, 1 = untreated enzyme; activation factor at 5 µM; 96,000 tested, under 10 active; AID 1025;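 active = activation factor of at least 2 at 5 µM in the primary screen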
CD11b adhes inh – CD11b/CD18-fibrinogen binding inhibition. inhibition, % at 10 µM. 93,000 tested, 0.54% active. AID 1497. K562 CD11b/CD18 adhesion to fibrinogen, ATPlite luminescence; Mn2+ added to activate the integrin. P05107+P11215;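 active = primary inhibition of 50% or more at 10 µM, then 40% or more on retest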
CYP2C19 inh – inhibitors of human CYP2C19; inhibition, % at 5 µM; 96,000 tested, 21% active; CYP2C19 Supersomes, luciferin-H EGE luminescence, 30 min;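 active = CYP2C19 inhibition above a set limit at 5 µM in the primary screen, cut at about 50% in these data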
CYP2C9 inhib – inhibitors of human CYP2C9; P11712; CYP2C9 Supersomes, luciferin-H conversion, luminescence; inhibition, % at 5 µM; 96,000 tested, 20% active;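 active = blocking of liver enzyme CYP2C9 beyond about 50% at 5 µM, limit read from the data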
Target sequence (P11712 whole entry, looked up): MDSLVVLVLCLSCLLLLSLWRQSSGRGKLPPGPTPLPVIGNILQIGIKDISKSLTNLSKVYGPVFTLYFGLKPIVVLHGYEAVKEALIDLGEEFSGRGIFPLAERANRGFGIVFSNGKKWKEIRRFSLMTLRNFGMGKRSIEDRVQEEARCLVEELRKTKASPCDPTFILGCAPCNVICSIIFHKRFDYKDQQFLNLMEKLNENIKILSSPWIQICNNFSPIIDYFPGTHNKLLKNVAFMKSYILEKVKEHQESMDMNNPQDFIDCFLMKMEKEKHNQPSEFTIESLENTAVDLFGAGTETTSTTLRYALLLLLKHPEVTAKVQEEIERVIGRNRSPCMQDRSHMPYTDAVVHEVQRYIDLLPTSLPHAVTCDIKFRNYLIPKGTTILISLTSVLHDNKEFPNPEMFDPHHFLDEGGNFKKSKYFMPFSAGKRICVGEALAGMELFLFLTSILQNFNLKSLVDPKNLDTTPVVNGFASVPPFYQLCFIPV
CD11b adhes enh – increases human CD11b/CD18 adhesion to fibrinogen. P05107+P11215. K562 CD11b/CD18 adhesion to fibrinogen, ATPlite luminescence. activation, % at 10 µM. 93,000 tested, 0.07% active. AID 1499;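 active = 10 µM primary screen giving 50% or more activity, confirmed by 40% or more on retest at that dose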
CYP2C9 act – CYP2C9 (human) activation; P11712; recombinant CYP2C9, luciferin-H conversion, luminescence; hits give high values; factor 1 = untreated enzyme, 0 = blocked; activation factor at 5 µM; 96,000 tested, 1.4% active; AID 1024;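 active = activation factor of 2 or more for CYP2C9 at a 5 µM dose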
Of the large screens only hits and unclear results are named; the others gave an inactive call.

CCOc1ccccc1CNS(=O)(=O)c1ccc2c(c1)oc(=O)n2C	CYP2C19 inh 78, CYP2C9 act 2.3
Cn1c(CSc2nc3ccccc3n2C)nc2ccccc21	CYP2C19 inh 84
COc1cc(NS(=O)(=O)c2ccc(NC(=O)COc3ccc(C)cc3C)cc2)nc(OC)n1	CYP2C9 inhib 69
COc1cc(-c2nc3n(n2)C(c2ccc(F)cc2)C2=C(CCCC2=O)N3)cc(OC)c1OC (centres undefined)	none
O=C(NCCN1CCN(c2ccccc2)CC1)C1(S(=O)(=O)c2ccc(Cl)cc2)CC1	none
CCCCc1ccc(NC(=O)C2CCCO2)cc1 (centres undefined)	none (no result: CD11b adhes inh, CD11b adhes enh)
COc1cccc(C2CC(c3ccc(Cl)cc3)Nc3nc(N)nn32)c1 (centres undefined)	none
COC(=O)CSc1nnc(CNC(=O)Cc2ccccc2)n1-c1ccccc1OC	none
Cc1c(CNC(=O)c2cnn3c2NC(c2ccc(Br)cc2)CC3C(F)(F)F)cnn1C (centres undefined)	CYP2C9 inhib 67
CCOC(=O)c1ccc(NC(=O)CCc2nc(-c3ccccc3)no2)cc1	CYP2C9 inhib 50
O=C(Cc1ccc([N+](=O)[O-])cc1)Nc1ccc(O)cc1C(=O)O	none (no result: CYP2C19 activ, CYP2C19 inh, CYP2C9 inhib, CYP2C9 act)
O=C(COc1ccc(Br)cc1)N1CCN(c2ccccc2)CC1	CYP2C19 inh 71
Cc1ccc(S(=O)(=O)NC(CC(C)C)C(=O)Oc2ccc3c4c(c(=O)oc3c2)CCC4)cc1 (centres undefined)	none (no result: CD11b adhes inh, CD11b adhes enh)
c1ccc(CCCc2nc(-c3ccccn3)no2)cc1	CYP2C19 inh 65 (no result: CD11b adhes inh, CD11b adhes enh)
Cc1ccc(Nc2c([N+](=O)[O-])ccc3c2=NC2(CCCCC2)N=3)cc1	none (no result: CD11b adhes inh, CD11b adhes enh)
COC(=O)COc1ccc(S(=O)(=O)NC2CCCCCC2)cc1	CYP2C19 inh 94, CYP2C9 inhib 88
CCOC(=O)CN1C(=O)C(C)(C)Oc2ccc(C(=O)Nc3ccccc3)cc21	none
Cc1cc(=O)n2[nH]c(-c3ccc(C(C)(C)C)cc3)cc2n1	none
O=C(NCC(=O)N(Cc1ccco1)C(C(=O)NC1CCCC1)c1cccnc1)c1cccs1 (centres undefined)	CYP2C9 inhib 86
Cc1nc2c(-c3ccc(F)cc3)c(C)nn2c(C)c1CCC(=O)N1CCN(c2ccccc2)CC1	CYP2C19 inh 50, CYP2C9 inhib 56
CC(C)NC(=O)c1onc(CSc2ccc(F)cc2)c1C(=O)O	none (no result: CD11b adhes inh, CD11b adhes enh)
CCOC(=O)CSc1nc2cc(OCC)ccc2cc1C#N	none
Cc1ccc(C(=O)CSc2ccccn2)cc1	CYP2C19 inh 82
O=C(NCc1ccc2c(c1)OCO2)c1ccc(=O)[nH]c1	none
CCOC(=O)c1cc2sccc2n1CC(=O)Nc1ccc(OC)c(OC)c1	CYP2C19 inh 87.4
CCN(c1ccccc1)S(=O)(=O)c1ccc(C(=O)Nc2nnc(COC)o2)cc1	CYP2C9 inhib 70
Cc1ccc2nsnc2c1S(=O)(=O)Nc1cccc2nsnc12	CYP2C9 inhib 90
CCOC(=O)C(C)n1cnc2c(nnn2-c2cccc(Cl)c2)c1=O (centres undefined)	CYP2C9 act 2
Cc1cc(Cl)cc(C)c1OCCCCn1ccnc1	CYP2C19 inh 100, CYP2C9 inhib 96
Cc1ccc(C(NC(N)=O)c2ccccc2)cc1 (centres undefined)	CYP2C19 inh 97, CYP2C9 inhib 63
Cc1ccc(C(c2nnnn2CC2CCCO2)N2CCN(c3cccc(C)c3C)CC2)cc1 (centres undefined)	CYP2C9 inhib 70
N/C(=N\c1nc2c(c(=O)[nH]1)CCCC2)Nc1ccccc1Sc1ccccc1	CYP2C9 inhib 63
COc1ccc(N2CCN(Cc3nc(N)nc(Nc4ccccc4OC)n3)CC2)cc1	none
CCOC(=O)c1ccc(CNCc2ccc(C)cc2)cc1	none (no result: CYP2C19 activ, CYP2C19 inh, CYP2C9 inhib, CYP2C9 act)
O=C(COc1ccccc1)n1nc(-c2ccc(Cl)cc2)nc1NCc1ccco1	CYP2C19 inh 69, CYP2C9 inhib 55
COc1cccc2cc(-c3nnc(SCC(=O)NCc4ccccc4)n3C)oc12	none
O=C(CSc1nnc(NCc2ccccc2)s1)c1ccco1	CYP2C19 inh 61.6, CYP2C9 inhib 81.2
CC(=O)N1CCCc2cc(S(=O)(=O)CCC(=O)N3CCN(c4cccc(C)c4)C(C)C3)ccc21 (centres undefined)	CYP2C19 inh 58

From PubChem BioAssay
